Experimental data published in PubChem BioAssay (NCI).
About 83,000 compounds went through this panel and 20% of them were active in at least one assay; those are over-represented in the sample as a whole.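 Negative percent growth values reflect cell death: -40 means 40% of the cells present at the start died, and -100 means all died.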 Unmarked numbers belong to inactive results. The source made the active and inactive calls. How the source made its calls: active means growth percent below 10; inactive means the rest.

Legend:
Assay in all cases: NCI-60 one-dose screen, 48 h (100 = growth as untreated, 0 = no growth, -100 = all killed)
SN12C renal = conditions: 10 µM unless noted
UO-31 renal = conditions: 10 µM unless noted
TK-10 renal = conditions: 10 µM unless noted
ACHN renal = conditions: 10 µM unless noted
CAKI-1 renal = conditions: 10 µM unless noted
A498 renal = conditions: 10 µM unless noted
CCRF-CEM leukemia = conditions: 10 µM unless noted
SR leukemia = conditions: 10 µM unless noted
RPMI-8226 leukemia = conditions: 10 µM unless noted
OVCAR-8 ovarian = conditions: 10 µM unless noted
OVCAR-5 ovarian = conditions: 10 µM unless noted
OVCAR-4 ovarian = conditions: 10 µM unless noted
SK-OV-3 ovarian = conditions: 10 µM unless noted
IGROV1 ovarian = conditions: 10 µM unless noted
OVCAR-3 ovarian = conditions: 10 µM unless noted
HS 578T breast = conditions: 10 µM
MOLT-4 leukemia = conditions: 10 µM unless noted
NCI/ADR-RES ovarian = conditions: 10 µM unless noted

SMILES	growth (SN12C renal)	growth (UO-31 renal)	growth (TK-10 renal) [%]	growth (ACHN renal)	growth (CAKI-1 renal)	growth (A498 renal)	growth (CCRF-CEM leukemia)	growth (SR leukemia)	growth (RPMI-8226 leukemia)	growth (OVCAR-8 ovarian)	growth (OVCAR-5 ovarian) [%]	growth (OVCAR-4 ovarian)	growth (SK-OV-3 ovarian) [%]	growth (IGROV1 ovarian)	growth (OVCAR-3 ovarian)	growth (HS 578T breast)	growth (MOLT-4 leukemia)	growth (NCI/ADR-RES ovarian)
COc1cc(C2CC(c3ccc(Nc4ccnc5cc(Cl)ccc45)cc3)=NN2c2ccccc2)cc(OC)c1OC (centres undefined)	76.3%	57.8%	89.8	77.1%	48.2%	61%	47.5%	24.8%	49.7%	81.2%	86.4	123%	90.3	106%	86.7%	72.4%		
Cc1ccc(C2CC(c3cccs3)=NN2c2ccc(S(N)(=O)=O)cc2)s1 (centres undefined)	98.3%	75.8%	94.8	91.9%	86.7%	89.9%	80.6%	82.2%	65.3%	83.2%	101	110%	101	98.8%	94%	97.2%	89.2%	84.6%
Cc1cc(C)c2c(n1)sc1c(Nc3ccc(OCc4ccccc4)cc3)ncnc12	101%	85.1%	92.4	106%	97.5%	78.3%	86.6%	95.5%	95.1%	104%	109	107%	106	97.5%	100%	108%	101%	100%
CCN(CC)C(Cl)=Nc1ccc(Cl)cc1	99.2%	87.8%	101	98.5%	103%	99.6%	100%	84.3%	95.1%	106%	105	108%	102	109%	107%	101%	95.7%	106%
COc1ccc(C2=Nn3c(nnc3-c3ccc(Cl)cc3N)SC2)cc1	99%	83.4%	130	97%	92.9%	118%	73.2%	102%	103%	98.1%	99.5	103%	102	114%	114%	113%	101%	115%
COc1ccc(C2CC(c3ccc(Nc4ccnc5cc(Cl)ccc45)cc3)=NN2c2ccccc2)cc1 (centres undefined)	91.9%	93.9%	109	97.2%	85.1%	49.7%	69.8%	81%	70.5%	95.4%		163%	108	113%	111%	105%	52.3%	
O=C(Nc1ccc(Oc2ccc(Nc3nc4ccccc4s3)cc2)cc1)Nc1ccc(Cl)c(C(F)(F)F)c1	1.99% (active)	14.1%	12.6	3.09% (active)	12.4%	-18.3% (active)	5.88% (active)	0.688% (active)	-19.5% (active)	6.28% (active)	23.6	17.7%	12.1	17%	-3.18% (active)	7.39% (active)	5.65% (active)	5% (active)
CC(C)CC(NC(=O)OCC1c2ccccc2-c2ccccc21)C(=O)O (centres undefined)	104%	94.2%	109	112%	86.6%	95%	98.7%	93.7%	101%	122%	101	102%	95	91%	115%	115%	96.2%	107%
O=C(CI)NCCNc1cccc2c(S(=O)(=O)O)cccc12	94.7%	93.4%	111	107%	109%	92.7%	100%	90.4%	101%		107	110%	106	97.6%	100%	104%	98.3%	106%
COc1ccc(/C=C2\N=C(c3cccnc3)N(c3ccccc3)NC2=O)cc1	105%	82.2%	101	115%	97.6%	71.8%	-21.1% (active)	92.7%	68.5%		103	99.7%	130	115%	95.9%	92%	85.6%	100%
CCOC(CN1CCN(CC(C)C(=O)c2ccccc2)CC1)c1ccccc1 (centres undefined)	98.6%	89%	115	106%	93.7%	97.1%	84.7%	99.3%	88.8%	104%	110	93.4%	105	104%	112%	115%	105%	106%
[Ag].[Ag].[NH-]S(=O)(=O)c1ccc(N=Nc2cc(N=Nc3ccc(S([NH-])(=O)=O)cc3)c3c(NC(=O)C(Cl)Cl)cccc3c2OC(=O)C(Cl)Cl)cc1.[c-]1nccs1.[c-]1nccs1	89.6%	69.4%	108	52.3%	59.1%	101%	44.7%	72.1%	83.5%	68.3%	120	110%	114	76.2%	72.7%	76.3%	78.4%	90.4%
c1ccc2c(Cc3csc4ccccc34)csc2c1	97.1%	47.5%	106	93.1%	81.2%	107%	94.2%	50%	94.8%	101%	101	88.3%	77.7		92.5%	104%	87%	81.9%
Cc1cc(C)c2c(n1)sc1c(Nc3ccc(O)cc3)ncnc12	21.5%	-10.3% (active)	59.1	16%	15.8%	18.6%	16.6%	13.4%	39%	10.8%	55.4	90.6%	30.5	68.2%	55.3%	82.5%	14.3%	19.1%
COc1ccccc1NC(=O)OCC12COCN1COC2	100%	94.9%	108	102%	100%	80.5%	102%	93.8%	99.8%	96%	96.4	105%	105	109%	116%	110%	95.9%	107%
Cc1cc(C)c(C#N)c(SCC(=O)c2sc3c(C#N)c(C)cc(C)[n+]3c2[O-])n1	31.4%	45.5%	35.3	31%	-6.91% (active)	-6.21% (active)	9.64% (active)	5.47% (active)	43.1%		41.6	66.9%	14.7	9.29% (active)	-15.9% (active)	21.8%	2.71% (active)	12%
O=Cc1ccc2nc(C(Cl)(Cl)Cl)ccc2c1	104%	81.8%	101	101%	99.7%	93.6%	91.9%	93.2%	93.7%	107%	108	110%	90.5	93.1%	103%	102%	98.4%	105%
CC1=NOCC(=O)N1	102%	96.5%	103	102%	96.3%	111%	90.3%	97.5%	99.9%	107%		95.4%	103	104%	108%	117%	102%	110%

SMILES	growth (SN12C renal)	growth (UO-31 renal)	growth (TK-10 renal) [%]	growth (ACHN renal)	growth (CAKI-1 renal)	growth (A498 renal)	growth (CCRF-CEM leukemia)	growth (SR leukemia)	growth (RPMI-8226 leukemia)	growth (OVCAR-8 ovarian)	growth (OVCAR-5 ovarian) [%]	growth (OVCAR-4 ovarian)	growth (SK-OV-3 ovarian) [%]	growth (IGROV1 ovarian)	growth (OVCAR-3 ovarian)	growth (HS 578T breast)	growth (MOLT-4 leukemia)	growth (NCI/ADR-RES ovarian)
C=CCn1c(C)nc2cc(Nc3nc(N4CCOCC4)nc4nc[nH]c34)ccc21	84.3%	87.4%	92.4	93.7%	93.8%	37.5%	89.9%	85.6%	71.9%	87.3%	74.1	88.4%	82.6	72.9%	97.7%	57.3%	74.4%	108%
COc1ccc(C2CC(c3cccc(Nc4ccnc5cc(Cl)ccc45)c3)=NN2c2ccc(Cl)cc2)cc1 (centres undefined)	89.7%	50.1%	93.6	50.5%	1.94% (active)	49.7%	53.5%	69.7%	42.6%	56.6%	84.4	95.9%	94.7	99.1%	74.2%	90.5%		
Nc1cc2nc3ccccc3oc-2cc1=O	-48.8% (active)	-40.2% (active)	173	53.3%		-7.02% (active)	94%			58.4%	81.6	69.6%	92.4		10.1%	-38.3% (active)		60.6%
C=CCn1c(C)nc2cc(Nc3nc(N4CCCC4)nc4nc[nH]c34)ccc21		61.2%	11.8	17.8%	89%	1.35% (active)	83.9%	-9.28% (active)	29.9%	74.7%	30.6	-30.4% (active)	59	55.8%	-11.3% (active)	-0.0485% (active)	89%	94.7%
CCCCn1c(C)nc2ccc(Nc3nc(Cl)nc4nc[nH]c34)cc21		57.8%	67.3	79%	60.5%	-0.303% (active)	53%	42.5%	43.7%	78.2%	74.5	68.4%	77	68.2%	62.7%	6.13% (active)	37.9%	101%
Cc1ccc2cc3c(NC(=O)c4cccnc4)nn(C)c3nc2c1	101%	78.6%	103	89%		91.7%	72.2%	95.8%	76.3%	94.6%	102	97.1%	94.2	80.6%	91.1%	96%	94.3%	95%
CC(=O)Nc1nonc1-c1nc2ccccc2n1Cc1ccc(C(C)(C)C)cc1	82.2%	46.1%	95.5	82.1%	69%	-4.2% (active)			58%	78.4%	93.5	81%	88.9	78.7%	71.3%	27.1%	51.7%	59.7%
CNC(=O)c1ccccc1Sc1ccc2c(/C=C/c3ccccn3)n[nH]c2c1	27.6%	17.3%	54.8	31.2%	30.7%	-23.3% (active)		10.4%	25.2%	28.4%	41.4	34.2%	44.5	23.1%	52.7%		13.4%	36.9%
CCOC(=O)c1ccccc1SC(C[N+](=O)[O-])c1ccccc1 (centres undefined)	93.4%		92.9	88.7%	92.5%	87%	65.5%	38.2%	-41.5% (active)	85.8%	100	89.1%	117	72.1%	104%	104%	94.3%	112%
C=C(C)c1ccc(/C=N/NC(N)=S)cc1	93.3%	78.6%	103	93.2%		98.4%	64%	66.9%	72%	81.5%	120	83.7%	125	82.8%	101%	65.6%	75.3%	97.8%
COc1ccc(/C=C2\CCCC3=C2N=C2SC(C)=NN2C3c2ccc(OC)c(OC)c2)cc1OC (centres undefined)	26.6%		25.6	20.7%	26.1%	52.2%	3.82% (active)	14.3%	-24.9% (active)	-4.14% (active)	26.5	41.4%	62.8	30.4%	23.8%	86.2%	27.7%	17.7%
NC(N)=N/N=C/c1ccccc1	103%	88.3%	93.5	106%		97.7%	84.8%	96%	89.1%	99.5%	93.2	101%	101	108%	99.5%	101%	95%	104%
C[C@@H]1C[C@H](N)C[C@H](c2ccncc2NC(=O)c2ccc(F)c(-c3c(F)cccc3F)n2)C1	58.2%	25.3%	67.6	60.5%	27.7%	35.9%		-17.7% (active)	4.68% (active)	62.6%	71.3	53.2%	62	46.5%	74.5%		9.29% (active)	65.8%
COc1ccc2cc(-c3nc(C)c(C(C)=O)c(-c4ccc(C)cc4)n3)ccc2c1	95.5%	72.9%	93.9	98.7%	79.5%	83%		108%	86.9%	93.4%	93.1	92%	97.5	101%	94.3%	86%	106%	92.5%
COc1cccc(Cn2c(-c3nonc3NC(C)=O)nc3ccccc32)c1	48.4%	36%	26.6	42.8%	24%	-0.794% (active)		16.3%	28.4%		39.2	79.9%	16.9	56.8%	69.5%	23.6%		30.3%
Clc1ccc(-c2nc(Br)cn3ccnc23)cc1	86.5%	40.3%	85.7	83.4%	73%	76.6%		92.2%	93.4%	86.8%	90.4	112%	88.5	74.3%	82.8%	91.3%	78.9%	
Oc1ccc(Nc2ncnc3c2sc2ncccc23)cc1	17.1%	-9.84% (active)	59.7	9.05% (active)	13.1%	8.96% (active)	16%	7.62% (active)	31.9%	7.28% (active)	65	84.3%	30.3	52.3%	55.8%	82.7%		15.6%
COc1cc(C2CC(c3cccc(Nc4ccnc5cc(Cl)ccc45)c3)=NN2c2ccc(Cl)cc2)cc(OC)c1OC (centres undefined)	57.1%		76.7	41.5%	-1.85% (active)	64.9%	63.1%	55.9%	47.8%	55.2%	80.2	115%	92.2	39.7%	83.3%	64.8%		
